From the supplement of paper PMC9135407 come the findings set out here.

The structures appear in SMILES notation. Several values for one entry are separate records, joined by “and”; a condition that tells them apart may be missing. Identical values can stand only once. Counter-ions that a name gives are not always drawn. About 620 (11%) of roughly 5,800 compounds showed activity. The list comes from a sample in which actives are over-represented; it also holds similar structures and randomly drawn compounds. Values without a mark were called inactive.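 The calls were made as follows: active = score above a cut-off or among the top three wells of a plate; in these data no inactive exceeds 0.85.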

This assay has as its system primary human hepatic stellate cells (donor 1). Description: scaled lipid accumulation score (0 = DMSO-like, 1 = nortriptyline-like); higher = stronger HSC inactivation (lipid re-accumulation), active = hit call of the paper. The conditions noted are these: 48 h.
Where [1] appears, read: library stock concentration: 10 mM.
The mark [2] stands for this setting: library stock concentration: 15.3 mM.
The mark [3] stands for this setting: library stock concentration: 80 uM.
Where [4] appears, read: library stock concentration: 400 uM.
Setting [5] is: library stock concentration: 2 mM.
[6] abbreviates: library stock concentration: 3.33 mM.
Setting [7] is: library stock concentration: 1 mM.

For `CCCC(CCC)C(=O)O[C@H]1C[C@H]2CC[C@@H](C1)[N+]2(C)C` [Anisotropine methyl bromide], the “scaled lipid accumulation score” value under setting [1] is 0.296.
Consider `OC[C@H]1O[C@H](O[C@H]2[C@H](O)[C@@H](O)C(O)O[C@@H]2CO)[C@H](O)[C@@H](O)[C@@H]1O` (stereo partly drawn), for which the “scaled lipid accumulation score” value under setting [1] is at most 0.
On to `Nc1nc2c(ccc3ccccc32)s1`, for which the “scaled lipid accumulation score” value under setting [1] is at most 0.
As to `CC1=C(C)C(=O)C(CCCCC#CCCCC#CCO)=C(C)C1=O` [Docebenone], where the note is “library stock concentration: 6.1 mM”, the “scaled lipid accumulation score” value was at most -0.006.
For `CC1=C(C)C(=O)C(CCCCC#CCCCC#CCO)=C(C)C1=O`, the “scaled lipid accumulation score” value is, setting by setting: under setting [1], 0.105; under setting [2], at most -0.012.
Take `O=C(O)CCNc1cc(N2CCc3ccccc3CC2)nc(-c2cccnc2)n1`: the “scaled lipid accumulation score” value was at most 0 under setting [3], at most 0 under setting [4], at most 0 under setting [5] and at most 0 under setting [1].
As to `CC(C)(C)OC(=O)N[C@H]1CCCCC/C=C\[C@@H]2C[C@@]2(C(=O)NS(=O)(=O)C2CC2)NC(=O)[C@@H]2C[C@@H](OC(=O)N3Cc4cccc(F)c4C3)CN2C1=O` [Danoprevir (ITMN-191)], the “scaled lipid accumulation score” value was 0.049 under setting [6] and at most 0 under setting [1].
On to `CO[C@H]1C[C@@H]2CC[C@@H](C)[C@@](O)(O2)C(=O)C(=O)N2CCCC[C@H]2C(=O)O[C@H]([C@H](C)C[C@@H]2CC[C@@H](O)[C@H](OC)C2)CC(=O)[C@H](C)/C=C(\C)[C@@H](O)[C@@H](OC)C(=O)[C@H](C)C[C@H](C)/C=C/C=C/C=C/1C` [Rapamycin (Sirolimus)], for which the “scaled lipid accumulation score” value runs as follows: under setting [6], 0.037; under setting [1], at most 0.
`CO[C@H]1C[C@@H]2CC[C@@H](C)[C@@](O)(O2)C(=O)C(=O)N2CCCC[C@H]2C(=O)O[C@H]([C@H](C)C[C@@H]2CC[C@@H](O)[C@H](OC)C2)CC(=O)[C@H](C)/C=C(\C)[C@@H](O)[C@@H](OC)C(=O)[C@H](C)C[C@H](C)/C=C/C=C/C=C/1C` [Rapamycin]: the “scaled lipid accumulation score” value by setting is: under setting [3], at most 0; under setting [4], at most 0; under setting [7], at most 0; under setting [5], at most 0; under setting [6], at most 0; under setting [1], at most 0.
On to `O=C1NC(=O)c2c1c(-c1ccccc1)cc1[nH]c3ccc(O)cc3c21`, for which the “scaled lipid accumulation score” value under setting [1] is ≤ -0.055 and ≤ -0.001.
For `OCCN1CCN(CCCN2c3ccccc3Sc3ccc(C(F)(F)F)cc32)CC1` [Fluphenazine dihydrochloride], the “scaled lipid accumulation score” value is 0.627. Further, the “scaled lipid accumulation score” value under setting [1] is at most -0.07.
For the compound `OCCN1CCN(CCCN2c3ccccc3Sc3ccc(C(F)(F)F)cc32)CC1`, under setting [1], the “scaled lipid accumulation score” value is 1.34 (active).
Take `OCCN1CCN(CCCN2c3ccccc3Sc3ccc(C(F)(F)F)cc32)CC1` [Fluphenazine hydrochloride]: under setting [1], the “scaled lipid accumulation score” value was 0.407.
Take `CC(C)(O)C1CCC(C)(C2C(O)CC3(C)C4CC(OC5OC(CO)C(O)C(O)C5O)C5C(C)(C)C(OC6OCC(O)C(O)C6O)CCC56CC46CCC23C)O1` (stereo not drawn) [Astragaloside A]: the “scaled lipid accumulation score” value by setting is: under setting [6], 0.019; under setting [1], at most 0.
In the case of `CCCCC/C=C\C/C=C\C/C=C\CCCC/C=C\CCC(=O)O` [cis-4,10,13,16-Docosatetraenoic Acid], under setting [7], the “scaled lipid accumulation score” value was at most 0.
Regarding `CCCCC[C@H](O)/C=C/[C@H]1[C@H](O)CC(=O)[C@@H]1C/C=C\CCCC(=O)OC` [Prostaglandin E2 methyl ester], the “scaled lipid accumulation score” value under setting [7] was at most 0.
For `C[C@@H](NCCCc1cccc(C(F)(F)F)c1)c1cccc2ccccc12` [Cinacalcet HCl], the “scaled lipid accumulation score” value runs as follows: under setting [6], 0.207; under setting [1], 0.351.
On the same counts, the results for `O=C1CC(=O)c2c(Cl)c(Cl)c(Cl)c(Cl)c21` are at most -0.009 and 0.011.
Consider `CC(C)n1cnc2c(NCCc3ccc(O)cc3)nc(-c3csc4ccccc34)nc21` [StemRegenin 1 (SR1)] [listing 1 of 2 here], for which the “scaled lipid accumulation score” value under setting [6] is at most 0.
As to `CC(C)n1cnc2c(NCc3ccccc3)nc(NCCO)nc21` [N9-Isopropylolomoucine], the “scaled lipid accumulation score” value under setting [2] is at most -0.012.
In the case of `CC(C)n1cnc2c(NCCc3ccc(O)cc3)nc(-c3csc4ccccc34)nc21` [StemRegenin 1 (SR1)] [listing 2 of 2 here], the “scaled lipid accumulation score” value under setting [1] is 0.919 (active).
Consider `CC\C=C/C=C/C=C/C=C\CCCCCCCC(=O)O` [cis-Parinaric Acid], for which, under setting [7], the “scaled lipid accumulation score” value is 0.028.
Same read-out and setting: as for `CC(C)Oc1ccc(C(=O)c2ccc(NC3=NCCN3)cc2)cc1`, the figure is 0.073.
As to `CC(=O)Nc1nc2c(Oc3cc(-c4ccc(C(F)(F)F)cc4)ncn3)cccc2s1`, the “scaled lipid accumulation score” value runs as follows: under setting [6], at most -0.009; under setting [1], 0.221.
Regarding `CCN(CC)CC1CCN(c2ncc3ncnc(Nc4ccc(F)c(Cl)c4)c3n2)CC1.Cl.Cl` [BIBU 1361 dihydrochloride], under setting [1], the “scaled lipid accumulation score” value was 1.06 (active).
On to `COc1ccc(F)c(F)c1C(=O)c1cnc(NC2CCN(S(C)(=O)=O)CC2)nc1N`, for which the “scaled lipid accumulation score” value under setting [6] was 0.082 and the “scaled lipid accumulation score” value under setting [1] is 0.057.
Turning to `CN1CCC(Nc2ncc3ncnc(Nc4ccc(F)c(Cl)c4)c3n2)CC1.Cl.Cl` [BIBX 1382 dihydrochloride], under setting [1], the “scaled lipid accumulation score” value was 1.61 (active).
Regarding `COc1ccc(CC(=O)NC(/N=C(\NC#N)Nc2cccc3ncccc23)C(C)(C)C)cc1OC` (stereo not drawn), the “scaled lipid accumulation score” value under setting [1] is 0.014.
On to `O=C(O[C@@H]1Cc2c(O)cc(O)cc2O[C@@H]1c1cc(O)c(O)c(O)c1)c1cc(O)c(O)c(O)c1` [Epigallocatechin gallate], for which the “scaled lipid accumulation score” value under setting [3] was at most 0, the “scaled lipid accumulation score” value under setting [4] was at most 0, the “scaled lipid accumulation score” value under setting [5] is at most 0 and the “scaled lipid accumulation score” value under setting [1] was at most 0.
Turning to `O=C(O[C@@H]1Cc2c(O)cc(O)cc2O[C@@H]1c1cc(O)c(O)c(O)c1)c1cc(O)c(O)c(O)c1` [(-)-Epigallocatechin Gallate], the “scaled lipid accumulation score” value under setting [7] is at most 0.
As for `Oc1nc(-c2ccc(C(F)(F)F)cc2)nc2c1CSCC2`, the “scaled lipid accumulation score” value runs as follows: under setting [7], at most 0; under setting [6], at most 0; under setting [1], ≤ 0 and 0.004.
Turning to `c1ccc(Cn2c(-c3ccc(OCC(C4CCNCC4)n4c(-c5ccccc5)nc5ccccc54)cc3)nc3ccccc32)cc1` (stereo not drawn) [Deltarasin], the “scaled lipid accumulation score” value under setting [6] was 0.766 and the “scaled lipid accumulation score” value under setting [1] was 0.104.
Regarding `O=c1[nH]c(=S)[nH]c(-c2ccccc2)c1Cc1c(O)ccc2ccccc12` [Cambinol], the “scaled lipid accumulation score” value under setting [1] was 0.124.
Take `Cc1nc(Nc2n[nH]c3c2CN(C(=O)N[C@H](CN(C)C)c2ccccc2)C3(C)C)c2sccc2n1` [listing 1 of 2 here]: the “scaled lipid accumulation score” value is, setting by setting: under setting [3], at most -0.016; under setting [4], 0.092; under setting [5], 0.522; under setting [6], at most -0.009; under setting [1], 0.594.
Turning to `Cc1nc(Nc2n[nH]c3c2CN(C(=O)N[C@H](CN(C)C)c2ccccc2)C3(C)C)c2sccc2n1` [listing 2 of 2 here], the “scaled lipid accumulation score” value under setting [1] was 0.887 (active).
In the case of `CC(C)CC(=O)Nc1n[nH]c2c1CN(C(=O)C1CCN(C)CC1)C2(C)C`, the “scaled lipid accumulation score” value runs as follows: under setting [3], at most 0; under setting [4], 0.21; under setting [5], 0.029; under setting [6], 0.199; under setting [1], ≤ 0 and 0.015.
With `Cc1nn(C)c(COc2ccc(N3CCN(S(=O)(=O)N(C)C)CC3)cc2)c1-c1cccc2c(CCCOc3cccc4ccccc34)c(C(=O)O)n(CCN3CCOCC3)c12`, the “scaled lipid accumulation score” value is, setting by setting: under setting [3], at most -0.001; under setting [4], at most -0.001; under setting [5], at most -0.001; under setting [1], at most -0.001.
Take `CCCCCCCCCCCCCCCCCCN(CCCCCCCCCCCCCCCCCC)CCCN(CCO)CCO` [Avridine]: the “scaled lipid accumulation score” value under setting [1] is at most 0.
Regarding `N[C@@H](Cn1ccc(=O)c(O)c1)C(=O)O` [L-Mimosine from Koa hoale seeds], the “scaled lipid accumulation score” value under setting [1] was at most 0.
As to `O=C(c1ccc(OCCN2CCCCC2)cc1)c1c(-c2ccc(O)cc2)sc2cc(O)ccc12` [Raloxifene hydrochloride], the “scaled lipid accumulation score” value was 0.032. Under setting [1], the “scaled lipid accumulation score” value was 0.661 and 0.376.
Regarding `c1cc(OCCN2CCCCC2)cc(-c2n[nH]c3ccc(-c4ncn[nH]4)cc23)c1`, the “scaled lipid accumulation score” value under setting [1] was 1.72 (active).
Take `O=C(c1ccc(OCCN2CCCCC2)cc1)c1c(-c2ccc(O)cc2)sc2cc(O)ccc12` [Raloxifene HCl]: the “scaled lipid accumulation score” value under setting [6] is at most 0 and the “scaled lipid accumulation score” value under setting [1] was 0.575.
As to `O=C(OCCN1CCCCC1)c1c[nH]c2ccccc12`, the “scaled lipid accumulation score” value under setting [1] was 0.289.
On to `c1ccc(-c2nn3c(c2-c2ccnc4cc(OCCN5CCOCC5)ccc24)CCC3)nc1`, for which the “scaled lipid accumulation score” value was at most -0.001 under setting [3], at most -0.001 under setting [4], at most -0.001 under setting [5] and at most -0.001 under setting [1].
For the compound `O=C(c1ccc(OCCN2CCCCC2)cc1)c1c(-c2ccc(O)cc2)sc2cc(O)ccc12`, the “scaled lipid accumulation score” value under setting [1] is 0.798.
`c1cc(OCCN2CCCCC2)cc(-c2n[nH]c3ccc(-c4nnc[nH]4)cc23)c1`: the “scaled lipid accumulation score” value is at most -0.016 under setting [3]; ≤ -0.016 and ≤ -0.005 under setting [4]; ≤ -0.016 and 0.022 under setting [5].
Consider `Cl.c1cc(OCCN2CCCCC2)cc(-c2n[nH]c3ccc(-c4nc[nH]n4)cc23)c1`, for which the “scaled lipid accumulation score” value under setting [1] was 1.28 (active).
As to `CCCCC[C@H](O)/C=C/C1=C(C/C=C\CCCC(=O)O)C(=O)CC1` [Prostaglandin B2], the “scaled lipid accumulation score” value under setting [7] is ≤ 0 and ≤ -0.021.
Take `CC(=N)NCCCC[C@H](N)C(=O)O` [L-NIL hydrochloride]: the “scaled lipid accumulation score” value under setting [1] is 0.025.
Regarding `CCCCCCCCCCCC(=O)c1nc2ncccc2o1`, the “scaled lipid accumulation score” value under setting [7] was at most 0.
As for `CCCCC/C=C\C/C=C\CCCCCCCC(=O)NCC(=O)O` [N-linoleoylglycine], under setting [7], the “scaled lipid accumulation score” value is at most -0.021.
Turning to `CCCCC(CC)COc1ccc(-c2nc(-c3ccc(OC)cc3)nc(-c3ccc(OCC(CC)CCCC)cc3O)n2)c(O)c1` (stereo not drawn), the “scaled lipid accumulation score” value under setting [1] is at most 0.
With `CCCCCC=CCC=CCCCCCCCCCC(=O)O` [11(Z),14(Z)-Eicosadienoic Acid], under setting [7], the “scaled lipid accumulation score” value is at most 0.
Turning to `Oc1ccc(Nc2nc(-c3ccc(Cl)cc3)cs2)cc1`, the “scaled lipid accumulation score” value under setting [3] is at most -0.001; the “scaled lipid accumulation score” value under setting [4] was at most -0.001; the “scaled lipid accumulation score” value under setting [5] is at most -0.001; the “scaled lipid accumulation score” value under setting [6] is at most -0.009; the “scaled lipid accumulation score” value under setting [1] is 0.141 and 0.011.
As for `Oc1ccc(Nc2nc(-c3ccc(Cl)cc3)cs2)cc1` [Sphingosine Kinase Inhibitor 2], the “scaled lipid accumulation score” value under setting [7] is 0.058.
Regarding `Cc1cccc(Nc2nc(-c3ccncc3)cs2)c1` [listing 1 of 2 here], under setting [7], the “scaled lipid accumulation score” value is at most 0.
`Cc1cccc(Nc2nc(-c3ccncc3)cs2)c1` [listing 2 of 2 here]: the “scaled lipid accumulation score” value was 0.881 (active) under setting [6] and 1.24 (active) under setting [1].
